Measurements as given in PubChem BioAssay AID1159580 (chemical genetic matrix, 2015).
The whole screen tested about 5,500 compounds, of which about 2,000 (36%) were called active. Not shown: some 18% with an inconclusive outcome. Cut-off read from the data, not from the text of the source: active = normalized growth mostly below about 0.91 (no sharp cut-off); inconclusive = no clear call, values can overlap the other calls; inactive = mostly above about 0.92. The list shows a part of the results.

Test: chemical genetic growth profiling, strain panel (AID 1159580);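 note: tested at 20 µM; growth read once vehicle control cultures reached saturation at 30 °C; 1 = growth at the plate median or of vehicle wells; lower values mean less growth of the strain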
Details: growth OD

Measured: normalized growth

COc1ccc(NS(=O)(=O)c2ccc(N)cc2)nn1
inactive: S. cerevisiae deletion strains, locus YKL009W, strain mrt4, active compounds read low 1 | S. cerevisiae deletion strains, locus YKL068W, active compounds read low 0.997 | S. cerevisiae deletion strains, locus YKL085W, strain MDH1 (second series), active compounds read low 0.999 | S. cerevisiae deletion strains, locus YKL085W, strain MDH1, active compounds read low 0.999 | S. cerevisiae deletion strains, locus YKL160W, strain elf1, active compounds read low 0.984 | S. cerevisiae deletion strains, locus YKL190W, strain CNB1, active compounds read low 1.02 | S. cerevisiae deletion strains, locus YKR001C, strain vps1, active compounds read low 0.985 | S. cerevisiae deletion strains, locus YKR026C, strain gcn3, active compounds read low 1.01 | S. cerevisiae deletion strains, locus YKR091W, strain srl3, active compounds read low 0.993 | S. cerevisiae deletion strains, locus YLL001W, strain dnm1, active compounds read low 0.967 | S. cerevisiae deletion strains, locus YLL026W, active compounds read low 0.997 | S. cerevisiae deletion strains, locus YLL041C, strain sdh2, active compounds read low 0.993 | S. cerevisiae deletion strains, locus YLR027C, strain aat2, active compounds read low 1 | S. cerevisiae deletion strains, locus YLR039C, strain RIC1, active compounds read low 1.01 | S. cerevisiae deletion strains, locus YLR058C, strain SHM2, active compounds read low 1.03 | S. cerevisiae deletion strains, locus YLR102C, strain apc9, active compounds read low 0.986 | S. cerevisiae deletion strains, locus YLR113W, strain HOG1, active compounds read low 1.01 | S. cerevisiae deletion strains, locus YLR221C, strain rsa3, active compounds read low 0.989 | S. cerevisiae deletion strains, locus YLR258W, strain gsy2, active compounds read low 0.971 | S. cerevisiae deletion strains, locus YLR262C, strain YPT6 (second series), active compounds read low 1.02 | S. cerevisiae deletion strains, locus YLR262C, strain YPT6, active compounds read low 1.06 | S. cerevisiae deletion strains, locus YLR268W, strain sec22, active compounds read low 0.99 | S. cerevisiae deletion strains, locus YLR320W, strain mms22, active compounds read low 0.961 | S. cerevisiae deletion strains, locus YLR330W, strain CHS5, active compounds read low 1.01 | S. cerevisiae deletion strains, locus YLR342W, strain FKS1 (second series), active compounds read low 1.01 | S. cerevisiae deletion strains, locus YLR342W, strain FKS1, active compounds read low 0.963 | S. cerevisiae deletion strains, locus YLR357W, strain rsc2, active compounds read low 0.945 | S. cerevisiae deletion strains, locus YLR370C, strain arc18, active compounds read low 0.999 | S. cerevisiae deletion strains, locus YLR371W, strain rom2, active compounds read low 0.983 | S. cerevisiae deletion strains, locus YLR384C, strain iki3, active compounds read low 1.02 | S. cerevisiae deletion strains, locus YLR418C, strain cdc73, active compounds read low 1 | S. cerevisiae deletion strains, locus YML016C, strain PPZ1, active compounds read low 1.02 | S. cerevisiae deletion strains, locus YML032C, strain rad52, active compounds read low 0.994 | S. cerevisiae deletion strains, locus YML120C, strain ndi1, active compounds read low 1 | S. cerevisiae deletion strains, locus YML124C, strain tub3, active compounds read low 0.994 | S. cerevisiae deletion strains, locus YMR058W, strain fet3, active compounds read low 1.01 | S. cerevisiae deletion strains, locus YMR078C, strain ctf18, active compounds read low 0.997 | S. cerevisiae deletion strains, locus YMR125W, strain sto1, active compounds read low 1.01 | S. cerevisiae deletion strains, locus YMR129W, active compounds read low 0.989 | S. cerevisiae deletion strains, locus YMR205C, strain PFK2, active compounds read low 0.986 | S. cerevisiae deletion strains, locus YMR223W, strain ubp8, active compounds read low 0.99 | S. cerevisiae deletion strains, locus YMR231W, strain pep5, active compounds read low 0.994 | S. cerevisiae deletion strains, locus YMR307W, strain GAS1, active compounds read low 1.01 | S. cerevisiae deletion strains, locus YNL067W, strain RPL9B, active compounds read low 1.03 | S. cerevisiae deletion strains, locus YNL071W, strain lat1, active compounds read low 1 | S. cerevisiae deletion strains, locus YNL128W, strain TEP1, active compounds read low 1.02 | S. cerevisiae deletion strains, locus YNL153C, strain GIM3, active compounds read low 1.04 | S. cerevisiae deletion strains, locus YNL183C, strain NPR1, active compounds read low 0.935 | S. cerevisiae deletion strains, locus YNL209W, strain ssb2, active compounds read low 1.01 | S. cerevisiae deletion strains, locus YNL233W, strain BNI4, active compounds read low 1.03 | S. cerevisiae deletion strains, locus YNL248C, strain rpa49, active compounds read low 0.994 | S. cerevisiae deletion strains, locus YNL250W, strain rad50, active compounds read low 0.984 | S. cerevisiae deletion strains, locus YNL271C, strain bni1, active compounds read low 0.983 | S. cerevisiae deletion strains, locus YNL298W, strain CLA4, active compounds read low 0.981 | S. cerevisiae deletion strains, locus YNL307C, strain MCK1, active compounds read low 0.993 | S. cerevisiae deletion strains, locus YNL322C, strain KRE1 (second series), active compounds read low 0.974 | S. cerevisiae deletion strains, locus YNR049C, strain mso1, active compounds read low 0.999 | S. cerevisiae deletion strains, locus YNR052C, strain pop2, active compounds read low 0.987 | S. cerevisiae deletion strains, locus YOL006C, strain TOP1, active compounds read low 1.09 | S. cerevisiae deletion strains, locus YOL012C, strain htz1 1.23 | S. cerevisiae deletion strains, locus YOL147C, strain pex11, active compounds read low 0.99 | S. cerevisiae deletion strains, locus YOR001W, strain rrp6, active compounds read low 1 | S. cerevisiae deletion strains, locus YOR061W, strain CKA2, active compounds read low 1.02 | S. cerevisiae deletion strains, locus YOR069W, strain VPS5, active compounds read low 1.01 | S. cerevisiae deletion strains, locus YOR070C, strain gyp1, active compounds read low 1 | S. cerevisiae deletion strains, locus YOR080W, strain dia2, active compounds read low 1 | S. cerevisiae deletion strains, locus YOR083W, strain WHI5, active compounds read low 0.947 | S. cerevisiae deletion strains, locus YOR106W, strain vam3, active compounds read low 1 | S. cerevisiae deletion strains, locus YOR136W, strain idh2, active compounds read low 0.996 | S. cerevisiae deletion strains, locus YOR144C, strain elg1, active compounds read low 0.992 | S. cerevisiae deletion strains, locus YOR184W, strain ser1, active compounds read low 0.996 | S. cerevisiae deletion strains, locus YOR231W, strain MKK1, active compounds read low 0.998 | S. cerevisiae deletion strains, locus YOR265W, strain rbl2, active compounds read low 1 | S. cerevisiae deletion strains, locus YOR270C, strain vph1, active compounds read low 1.05 | S. cerevisiae deletion strains, locus YOR290C, strain snf2, active compounds read low 0.991 | S. cerevisiae deletion strains, locus YOR316C, strain cot1, active compounds read low 0.985 | S. cerevisiae deletion strains, locus YPL051W, strain arl3, active compounds read low 0.976 | S. cerevisiae deletion strains, locus YPL055C, strain LGE1, active compounds read low 1.07 | S. cerevisiae deletion strains, locus YPL078C, strain atp4, active compounds read low 0.994 | S. cerevisiae deletion strains, locus YPL106C, strain sse1, active compounds read low 0.96 | S. cerevisiae deletion strains, locus YPL240C, strain hsp82, active compounds read low 1 | S. cerevisiae deletion strains, locus YPL241C, strain CIN2, active compounds read low 1.01 | S. cerevisiae deletion strains, locus YPL256C, strain CLN2, active compounds read low 0.985 | S. cerevisiae deletion strains, locus YPR119W, strain clb2, active compounds read low 0.997 | S. cerevisiae deletion strains, locus YPR141C, strain kar3, active compounds read low 0.988 | S. cerevisiae deletion strains, locus YPR163C, strain tif3, active compounds read low 0.99 | S. cerevisiae deletion strains, locus YPR167C, strain met16, active compounds read low 0.992 | S. cerevisiae deletion strains, strain wtn01, active compounds read low 0.986 | S. cerevisiae strains, strain wild type, active compounds read low 1.01
